# Laboratory results: the supplement of paper PMC10849652
# About 7,900 targets were measured; listed, in parts, are those with a hit and a random draw of the rest. About 0.6% of all pairs of compound and target were hits. A number with no mark means an inactive call.
# Key:
# Assay in all cases: log2 fold change, soluble protein after heating vs DMSO (PISA); higher = thermal stabilisation; K562 cells, 10 uM, 30 min; active = over 0.2 and 3.5 SD of the protein, either way, in both replicates (recomputed)
# bafetinib = compound: Cc1ccc(NC(=O)c2ccc(CN3CC[C@H](N(C)C)C3)c(C(F)(F)F)c2)cc1Nc1nccc(-c2cncnc2)n1 [bafetinib]
# Method in brief: (§1)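 K562 cells (2×10^6 cells/mL) were treated with 10 μM compound for 30 min, and aliquots were heated for 3 min over 48°C-58°C. Pooled aliquots were extracted in PBS with 0.5% NP-40 at 4°C, and the supernatant after 21,000xg for 90 min was measured by TMTpro 16plex LC-MS/MS with channel sums equalised. Reported thermal stability, relative to control samples and from duplicates, is a log2 fold change.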
# [1] = compound: Cc1cccc(CC(=O)N2CCc3c2ccc(-c2cn(C)c4ncnc(N)c24)c3F)n1
# Method in brief: as §1
# nilotinib = compound: Cc1cn(-c2cc(NC(=O)c3ccc(C)c(Nc4nccc(-c5cccnc5)n4)c3)cc(C(F)(F)F)c2)cn1 [nilotinib]
# Method in brief: as §1
# [2] = compound: Cc1nc(Nc2n[nH]c3c2CN(C(=O)N[C@H](CN(C)C)c2ccccc2)C3(C)C)c2sccc2n1
# Method in brief: as §1
# dasatinib = compound: Cc1nc(Nc2ncc(C(=O)Nc3c(C)cccc3Cl)s2)cc(N2CCN(CCO)CC2)n1 [dasatinib]
# Method in brief: as §1
# [3] = compound: Cc1ncc(-c2ccnc(Nc3ccc(S(C)(=O)=O)cc3)n2)n1C(C)C
# Method in brief: as §1
# [4] = compound: Cn1cc(-c2ccc3c(c2)CCN3C(=O)Cc2cccc(C(F)(F)F)c2)c2c(N)ncnc21
# Method in brief: as §1
# [5] = compound: Cn1cc(-c2ccc3nnc(C(F)(F)c4ccc5ncccc5c4)n3n2)cn1
# Method in brief: as §1
# tipifarnib = compound: Cn1cncc1[C@@](N)(c1ccc(Cl)cc1)c1ccc2c(c1)c(-c1cccc(Cl)c1)cc(=O)n2C [tipifarnib]
# Method in brief: as §1
# mubritinib = compound: FC(F)(F)c1ccc(/C=C/c2nc(COc3ccc(CCCCn4ccnn4)cc3)co2)cc1 [mubritinib]
# Method in brief: as §1
# UniProt Q9H814, sequence (Q9H814 whole entry, looked up): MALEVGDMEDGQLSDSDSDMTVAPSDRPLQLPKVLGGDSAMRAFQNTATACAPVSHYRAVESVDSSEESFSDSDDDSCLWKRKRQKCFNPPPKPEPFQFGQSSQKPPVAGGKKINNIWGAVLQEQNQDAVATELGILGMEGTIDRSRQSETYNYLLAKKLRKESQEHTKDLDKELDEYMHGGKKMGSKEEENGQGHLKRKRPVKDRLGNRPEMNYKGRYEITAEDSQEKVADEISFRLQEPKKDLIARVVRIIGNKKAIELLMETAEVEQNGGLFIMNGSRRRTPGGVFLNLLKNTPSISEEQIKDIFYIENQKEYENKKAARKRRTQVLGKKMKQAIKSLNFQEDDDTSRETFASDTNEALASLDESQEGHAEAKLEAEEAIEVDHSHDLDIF
# UniProt P62136, sequence (P62136 whole entry, looked up): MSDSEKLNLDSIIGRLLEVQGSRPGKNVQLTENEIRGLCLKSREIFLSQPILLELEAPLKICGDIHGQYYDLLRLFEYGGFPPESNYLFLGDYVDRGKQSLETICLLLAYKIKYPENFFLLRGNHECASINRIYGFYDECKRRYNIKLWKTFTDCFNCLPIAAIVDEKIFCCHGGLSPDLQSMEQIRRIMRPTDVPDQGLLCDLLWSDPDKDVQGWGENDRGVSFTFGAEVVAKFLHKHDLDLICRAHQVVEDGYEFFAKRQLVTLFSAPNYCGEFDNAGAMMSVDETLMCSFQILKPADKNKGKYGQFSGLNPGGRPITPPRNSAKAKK
# UniProt O75340, sequence (O75340 whole entry, looked up): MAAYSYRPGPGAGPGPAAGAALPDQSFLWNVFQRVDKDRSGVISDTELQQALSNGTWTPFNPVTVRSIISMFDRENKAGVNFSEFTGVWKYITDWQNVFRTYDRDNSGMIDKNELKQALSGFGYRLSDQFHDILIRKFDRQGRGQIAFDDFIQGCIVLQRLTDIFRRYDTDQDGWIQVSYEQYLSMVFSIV
# UniProt Q86UU1, sequence (Q86UU1 whole entry, looked up): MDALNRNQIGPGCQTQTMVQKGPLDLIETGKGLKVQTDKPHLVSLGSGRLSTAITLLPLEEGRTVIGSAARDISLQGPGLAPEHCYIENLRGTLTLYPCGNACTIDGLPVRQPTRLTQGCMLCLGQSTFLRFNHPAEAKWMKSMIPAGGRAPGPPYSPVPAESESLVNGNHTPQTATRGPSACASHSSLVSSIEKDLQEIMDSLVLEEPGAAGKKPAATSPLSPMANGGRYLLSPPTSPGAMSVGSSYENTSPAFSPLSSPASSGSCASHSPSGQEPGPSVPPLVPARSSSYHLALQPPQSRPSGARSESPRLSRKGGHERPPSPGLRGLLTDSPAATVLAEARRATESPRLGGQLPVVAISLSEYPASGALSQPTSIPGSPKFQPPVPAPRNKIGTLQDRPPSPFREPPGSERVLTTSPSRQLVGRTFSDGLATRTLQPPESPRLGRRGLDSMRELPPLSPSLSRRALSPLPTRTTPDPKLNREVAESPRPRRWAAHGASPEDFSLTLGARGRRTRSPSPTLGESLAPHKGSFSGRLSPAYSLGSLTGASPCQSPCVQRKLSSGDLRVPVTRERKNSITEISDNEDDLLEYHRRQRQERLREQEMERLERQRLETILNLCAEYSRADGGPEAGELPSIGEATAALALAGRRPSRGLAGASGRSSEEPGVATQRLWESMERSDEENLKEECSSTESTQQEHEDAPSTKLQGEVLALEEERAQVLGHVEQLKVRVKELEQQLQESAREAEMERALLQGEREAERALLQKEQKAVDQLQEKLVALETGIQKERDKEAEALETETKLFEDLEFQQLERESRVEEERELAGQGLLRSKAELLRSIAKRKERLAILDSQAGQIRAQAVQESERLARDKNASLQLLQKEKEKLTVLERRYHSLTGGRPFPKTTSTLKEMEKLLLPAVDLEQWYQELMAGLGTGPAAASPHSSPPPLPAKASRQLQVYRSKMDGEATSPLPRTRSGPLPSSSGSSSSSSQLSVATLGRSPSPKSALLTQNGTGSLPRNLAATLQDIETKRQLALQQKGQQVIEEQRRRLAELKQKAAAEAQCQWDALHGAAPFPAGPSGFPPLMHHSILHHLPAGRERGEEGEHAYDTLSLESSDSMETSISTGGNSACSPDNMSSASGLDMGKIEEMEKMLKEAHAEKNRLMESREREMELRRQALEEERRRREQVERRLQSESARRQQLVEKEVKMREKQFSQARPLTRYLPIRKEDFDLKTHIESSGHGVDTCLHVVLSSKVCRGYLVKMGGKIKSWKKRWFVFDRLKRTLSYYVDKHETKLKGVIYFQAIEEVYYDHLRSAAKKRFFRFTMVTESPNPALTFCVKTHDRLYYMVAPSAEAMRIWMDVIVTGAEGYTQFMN
# UniProt Q9UG56, sequence (Q9UG56 whole entry, looked up): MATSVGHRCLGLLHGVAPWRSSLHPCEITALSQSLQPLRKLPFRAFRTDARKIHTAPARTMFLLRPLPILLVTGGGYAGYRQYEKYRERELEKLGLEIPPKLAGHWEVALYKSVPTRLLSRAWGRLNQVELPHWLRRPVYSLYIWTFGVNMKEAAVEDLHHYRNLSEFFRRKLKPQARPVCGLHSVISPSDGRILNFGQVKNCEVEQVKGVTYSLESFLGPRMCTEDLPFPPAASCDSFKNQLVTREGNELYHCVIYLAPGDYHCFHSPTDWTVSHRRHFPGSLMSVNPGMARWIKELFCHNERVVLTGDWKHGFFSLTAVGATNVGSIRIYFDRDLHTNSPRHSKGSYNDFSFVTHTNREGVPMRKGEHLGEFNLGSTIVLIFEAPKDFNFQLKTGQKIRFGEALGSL
# UniProt Q8NAV1, sequence (Q8NAV1 whole entry, looked up): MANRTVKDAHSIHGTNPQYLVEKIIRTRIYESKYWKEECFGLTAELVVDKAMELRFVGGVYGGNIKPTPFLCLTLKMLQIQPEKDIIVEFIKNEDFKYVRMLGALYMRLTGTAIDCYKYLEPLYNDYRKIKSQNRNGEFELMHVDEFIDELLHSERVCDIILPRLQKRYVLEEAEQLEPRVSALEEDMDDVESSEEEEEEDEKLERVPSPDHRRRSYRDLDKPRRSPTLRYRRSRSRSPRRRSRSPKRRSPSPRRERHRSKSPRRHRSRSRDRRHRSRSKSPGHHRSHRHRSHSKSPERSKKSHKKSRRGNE
# UniProt Q15121, sequence (Q15121 whole entry, looked up): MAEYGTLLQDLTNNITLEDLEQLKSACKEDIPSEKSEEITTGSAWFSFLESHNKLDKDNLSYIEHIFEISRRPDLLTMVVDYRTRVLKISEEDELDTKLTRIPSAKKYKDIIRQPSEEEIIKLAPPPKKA
# UniProt Q9NP80, sequence (Q9NP80 whole entry, looked up): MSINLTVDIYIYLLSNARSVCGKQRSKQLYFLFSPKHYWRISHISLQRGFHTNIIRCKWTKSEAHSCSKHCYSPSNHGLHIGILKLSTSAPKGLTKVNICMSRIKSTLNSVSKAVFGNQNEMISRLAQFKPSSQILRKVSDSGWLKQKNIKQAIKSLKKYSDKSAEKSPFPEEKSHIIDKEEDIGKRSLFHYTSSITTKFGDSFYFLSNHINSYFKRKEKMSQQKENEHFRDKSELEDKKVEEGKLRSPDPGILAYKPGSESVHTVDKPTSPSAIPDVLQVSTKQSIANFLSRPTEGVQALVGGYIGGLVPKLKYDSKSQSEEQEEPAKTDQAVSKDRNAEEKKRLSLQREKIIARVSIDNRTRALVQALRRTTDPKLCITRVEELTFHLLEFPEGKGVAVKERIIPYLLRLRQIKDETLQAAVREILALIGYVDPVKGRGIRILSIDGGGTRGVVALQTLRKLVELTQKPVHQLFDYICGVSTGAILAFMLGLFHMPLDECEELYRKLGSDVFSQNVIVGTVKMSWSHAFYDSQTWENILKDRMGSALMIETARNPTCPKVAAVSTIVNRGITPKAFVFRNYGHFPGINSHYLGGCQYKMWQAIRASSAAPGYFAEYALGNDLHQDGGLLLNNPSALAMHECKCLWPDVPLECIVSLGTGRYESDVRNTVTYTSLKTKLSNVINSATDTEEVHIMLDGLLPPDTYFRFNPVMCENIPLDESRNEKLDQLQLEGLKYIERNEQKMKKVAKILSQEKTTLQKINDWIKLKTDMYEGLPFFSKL
# UniProt P49585, sequence (P49585 whole entry, looked up): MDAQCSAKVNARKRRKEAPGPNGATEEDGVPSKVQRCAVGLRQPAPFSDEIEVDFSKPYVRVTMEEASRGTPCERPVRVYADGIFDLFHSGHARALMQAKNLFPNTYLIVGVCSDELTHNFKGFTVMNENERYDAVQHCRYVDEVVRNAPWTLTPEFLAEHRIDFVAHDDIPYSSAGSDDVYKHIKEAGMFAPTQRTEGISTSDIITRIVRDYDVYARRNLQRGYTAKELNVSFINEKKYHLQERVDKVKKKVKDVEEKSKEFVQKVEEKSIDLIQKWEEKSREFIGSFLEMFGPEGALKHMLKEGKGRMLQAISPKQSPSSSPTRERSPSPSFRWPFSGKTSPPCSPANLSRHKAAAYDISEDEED
# UniProt Q13356, sequence (Q13356 whole entry, looked up): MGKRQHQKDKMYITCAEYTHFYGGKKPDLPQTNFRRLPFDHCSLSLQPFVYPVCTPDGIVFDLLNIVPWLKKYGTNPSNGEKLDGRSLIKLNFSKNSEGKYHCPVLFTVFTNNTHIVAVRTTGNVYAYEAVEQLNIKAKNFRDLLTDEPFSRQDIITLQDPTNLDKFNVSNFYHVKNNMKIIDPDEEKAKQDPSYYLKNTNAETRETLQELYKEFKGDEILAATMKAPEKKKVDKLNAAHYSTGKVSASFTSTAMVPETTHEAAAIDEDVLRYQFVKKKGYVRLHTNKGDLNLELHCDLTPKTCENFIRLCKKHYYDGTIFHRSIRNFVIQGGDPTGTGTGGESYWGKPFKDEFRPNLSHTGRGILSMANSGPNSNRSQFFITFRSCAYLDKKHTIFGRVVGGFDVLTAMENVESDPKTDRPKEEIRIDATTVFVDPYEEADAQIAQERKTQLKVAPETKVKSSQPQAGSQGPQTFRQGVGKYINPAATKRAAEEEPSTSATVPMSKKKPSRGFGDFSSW
Target,log2 fold change (bafetinib),log2 fold change [1],log2 fold change (nilotinib),log2 fold change [2],log2 fold change (dasatinib),log2 fold change [3],log2 fold change [4],log2 fold change [5],log2 fold change (tipifarnib),log2 fold change (mubritinib)
PITRM1 isoform 2 (UniProt Q5JRX3),-0.052,-0.039,-0.108,0.01,-0.132,-0.088,0.119,-0.004,0.003,0.005
PISD (UniProt Q9UG56),-0.042,-0.007,-0.053,-0.003,-0.029,0.105,-0.068,-0.02,-0.005,0.103
PPP1CA (UniProt P62136),-0.053,-0.001,-0.002,-0.006,0.008,-0.011,0.018,0.065,0.023,0.065
PHLDB1 isoform 2 (UniProt Q86UU1),-0.112,0.117,0.136,-0.265,-0.073,-0.128,0.061,0.016,0.057,0.14
PRPF31 (UniProt Q8WWY3),-0.012,0.01,-0.037,-0.572 (active),-0.274,-0.387,0.055,0.053,-0.031,-0.014
PRIM2 (UniProt P49643),0.007,-0.019,-0.063,-0.06,-0.128,0.021,0.015,0.046,-0.018,0.101
PPIL2 (UniProt Q13356),-0.008,0.032,-0.056,-0.086,-0.127,0.068,0.03,0.046,-0.142,0.011
PRPF38A (UniProt Q8NAV1),0.048,0.025,-0.006,-0.871 (active),-0.033,-0.073,-0.011,-0.08,0.036,0.201
PCYT1A (UniProt P49585),-0.142,0.035,-1.47 (active),-0.129,-0.185,-0.04,0.033,0.001,0.006,0.176
PNPLA8 (UniProt Q9NP80),-0.04,-0.13,0.036,-0.026,-0.055,0.038,0.036,-0.063,0.053,0.095
PDS5B (UniProt Q9NTI5),0.041,-0.139,-0.314,0.04,-0.244,-0.031,0.038,0.147,0.054,0.127
PHAX (UniProt Q9H814),-0.056,-0.117,0.028,-0.176,0.03,-0.096,-0.033,0.006,0.011,0.013
PEA15 isoform 2 (UniProt Q15121),-0.077,-0.008,0,-0.4 (active),-0.026,-0.004,0.036,0.021,0.04,0.054
POLR2G (UniProt P62487),-0.048,-0.038,0.012,0.188,0.054,0.202,0.009,0.002,0,0.065
PDCD6 (UniProt O75340),-0.11,-0.005,-0.071,0.042,-0.021,-0.026,0.027,0.022,-0.034,0.009
